This note sets out measurements from ChEMBL document CHEMBL4513146, “CO-ADD screening of Karazin Kharkiv National University (Ukraine) compounds”.

The subject of one assay is Klebsiella pneumoniae. Conditions: Concentration 32 ug.mL-1;; ASSAY_TEST Inhibition of Bacterial Growth; detection method Absorption (OD600); MEDIA CAMHB; plate type 384well; NBS; CORNING #3640; time 18 hr.
The test system of another assay is Candida albicans. As to conditions: Concentration 32 ug.mL-1; ASSAY_TEST Inhibition of Fungal Growth; detection method Absorption (OD530).
In a further assay the test system is Cryptococcus neoformans. As to conditions: Concentration 32 ug.mL-1; ASSAY_TEST Inhibition of Fungal Growth; detection method Resazurin; Absorption (OD600-OD570); plate type 384well; NBS; CORNING #3640.

Measured potencies and affinities stand elsewhere.

As to `CC(C)NC(=O)CCn1c(=O)c2ccccc2n2c(=O)n(CC#N)nc12`, the values for the Inhibition in the assay with Klebsiella pneumoniae, in the assay on Candida albicans and in the assay with Cryptococcus neoformans were 10.9%, 0.91% and -13.64%, respectively.
For the compound `COc1ccc(NC(=O)Cn2nc3c(Sc4ccccc4)nccn3c2=O)c(OC)c1`, the Inhibition with Klebsiella pneumoniae is 2.54%; in the assay with Candida albicans, 2.27%; with Cryptococcus neoformans it was -16.55%.
`CSc1cccc(NC(=O)Cn2nc3ccc(-c4ccccc4)nn3c2=O)c1`: the results for the Inhibition in the assay with Klebsiella pneumoniae, with Candida albicans and with Cryptococcus neoformans were -3.17%, 3.96% and -8.45%, respectively.
Consider `CCc1nnc2c(SCC(=O)Nc3ccc(C(=O)OC)cc3)nc3ccccc3n12`, for which the Inhibition in the assay on Klebsiella pneumoniae was 5.41%; with Candida albicans, 4.91%; with Cryptococcus neoformans, -21.71%.
Regarding `CCc1ccccc1Sc1nccn2c(=O)n(CC(=O)Nc3ccc(Br)cc3)nc12`, the Inhibition in the assay with Klebsiella pneumoniae is 22.46%; in the assay with Candida albicans, 14.92%; in the assay on Cryptococcus neoformans, -1.52%.
Turning to `Cc1ccc(C)c(S(=O)(=O)Nc2ccc3nncn3n2)c1`, the Inhibition in the assay on Klebsiella pneumoniae is on record as 4.11%; in the assay on Candida albicans it was 0.56%; in the assay with Cryptococcus neoformans, -3.83%.
Take `Cc1cc2nn(CC(=O)Nc3cc(F)ccc3C)c(=O)n2c(Nc2ccc(C)c(F)c2)n1`: the values for the Inhibition with Klebsiella pneumoniae, in the assay on Candida albicans and in the assay on Cryptococcus neoformans were 11.43%, 3.99% and -7.37%, respectively.
Regarding `Cc1ccc(-c2ccc3nn(Cc4cccc(Br)c4)c(=O)n3n2)cc1`, the Inhibition is 7.86% in the assay on Klebsiella pneumoniae, -0.24% in the assay on Candida albicans and -13.72% in the assay with Cryptococcus neoformans.
On to `COc1ccc(-c2cc3c4nnc(SCC(=O)Nc5cc(Cl)ccc5C)n4ccn3n2)cc1`, for which the Inhibition with Klebsiella pneumoniae is recorded as 0.68%; in the assay on Candida albicans, 28.62%; in the assay with Cryptococcus neoformans it was -34.55%.
Turning to `Cc1ccc(Oc2nccn3c(=O)n(CC(=O)Nc4ccc5c(c4)OCO5)nc23)cc1`, the Inhibition in the assay with Klebsiella pneumoniae is reported as 3.22%; in the assay on Candida albicans, -1.46%; in the assay on Cryptococcus neoformans it was -8.87%.
Turning to `COc1cccc(-n2ccn3c(SCC(=O)Nc4ccc(C(C)C)cc4)nnc3c2=O)c1`, the Inhibition was -7.28% in the assay on Klebsiella pneumoniae, 18.36% in the assay on Candida albicans and -10.59% in the assay on Cryptococcus neoformans.
For the compound `COC(=O)c1ccc(NC(=O)Cn2c(=O)c3nnc(C(C)C)n3c3ccccc32)cc1`, the results for the Inhibition in the assay with Klebsiella pneumoniae, in the assay on Candida albicans and with Cryptococcus neoformans were 11.69%, -0.03% and -26.77%, respectively.
On to `CC(C)Sc1ccc2nn(CC(=O)Nc3ccc(F)cc3Cl)c(=O)n2n1`, for which the figures for the Inhibition in the assay with Klebsiella pneumoniae, with Candida albicans and in the assay with Cryptococcus neoformans were 6.92%, 3.44% and -6.24%, respectively.
On the same counts, the results for `COc1ccc(-c2cc3c4nn(CC(=O)Nc5c(C)cc(C)cc5C)c(=O)n4ccn3n2)cc1` are 6.07%, -1.73% and -15.2%.
On the same counts, the results for `COc1cc(OC)c(NC(=O)Cn2nc3c4c5c(sc4ncn3c2=O)CC(C)CC5)cc1Cl` (stereo not drawn) are 11.66%, 3.55% and -23.25%.
On to `COc1ccc(-c2cc3c4nnc(CCC(=O)NCc5ccc6c(c5)OCO6)n4ccn3n2)cc1`, for which the Inhibition in the assay on Klebsiella pneumoniae is on record as 9.82%; in the assay with Candida albicans it was 3.53%; in the assay with Cryptococcus neoformans it was -3.36%.
In the case of `Cc1cc2nn(CC(=O)Nc3ccccc3F)c(=O)n2c(Nc2ccc(C)c(F)c2)n1`, the figures for the Inhibition in the assay with Klebsiella pneumoniae, with Candida albicans and with Cryptococcus neoformans were 4.36%, 4.06% and -8.37%, respectively.
On to `Cc1ccc(-c2cc3c4nn(CC(=O)Nc5ccccc5Cl)c(=O)n4ccn3n2)cc1`, for which the Inhibition with Klebsiella pneumoniae is on record as 2.6%; in the assay on Candida albicans, 0.36%; in the assay on Cryptococcus neoformans it was -23.03%.
Regarding `COc1ccccc1-n1ccn2c(SCC(=O)NCc3ccc(Cl)cc3)nnc2c1=O`, the results for the Inhibition with Klebsiella pneumoniae, in the assay with Candida albicans and in the assay with Cryptococcus neoformans were 9.61%, 4.77% and -6.31%, respectively.
Take `COC(=O)c1ccccc1NC(=O)Cn1nc2c3sc(N4CCCC4)nc3ncn2c1=O`: the Inhibition was 7.53% with Klebsiella pneumoniae, 3.62% in the assay with Candida albicans and -7.62% with Cryptococcus neoformans.
Consider `COc1ccc(CN(c2cc(C)cc(C)c2)S(=O)(=O)c2cccn3cnnc23)cc1F`, for which the Inhibition is -0.72% in the assay with Klebsiella pneumoniae, 0.54% in the assay with Candida albicans and -10.15% in the assay on Cryptococcus neoformans.
On the same counts, the results for `CC(=O)c1ccc(NC(=O)Cn2nc3ccc(-c4ccccc4)nn3c2=O)cc1` are 10.95%, 2.61% and -13.06%.
As for `COc1ccc(C(=O)CSc2nnc3c(=O)n(-c4ccc(F)cc4)ccn23)cc1`, the Inhibition with Klebsiella pneumoniae is 10.95%; in the assay on Candida albicans, 4.42%; in the assay on Cryptococcus neoformans, -10%.
On the same counts, the results for `O=C(Cn1nc2ccc(-c3ccccc3)nn2c1=O)Nc1cccc(Cl)c1` are 2.74%, 18.56% and -15.44%.
`O=C(Cn1nc2c(SC3CCCCC3)nccn2c1=O)NCc1ccc(F)cc1`: the figures for the Inhibition in the assay on Klebsiella pneumoniae, in the assay on Candida albicans and with Cryptococcus neoformans were 9.17%, 0.24% and -16.51%, respectively.
Regarding `CC(C)c1ccc(NC(=O)Cn2nc3c(N4CCCC4)nccn3c2=O)cc1`, the Inhibition was 11.79% in the assay on Klebsiella pneumoniae, 2.06% in the assay with Candida albicans and -12.68% in the assay on Cryptococcus neoformans.
As for `NC(=O)C1CCN(C(=O)CCc2nnc3c(N4CCCCC4)nc4ccccc4n23)CC1`, the Inhibition in the assay on Klebsiella pneumoniae is listed as 15.2%; in the assay on Candida albicans it was 1.8%; with Cryptococcus neoformans, -5.85%.
In the case of `Cc1ccc(C)c(NC(=O)Cn2nc3c(Sc4ccccc4)nccn3c2=O)c1`, the Inhibition in the assay on Klebsiella pneumoniae is 3.53%; in the assay on Candida albicans, 1.24%; in the assay on Cryptococcus neoformans it was -8.99%.
For the compound `CSc1ccc(CNC(=O)Cn2nc3c(N4CCN(c5ccccc5)CC4)nccn3c2=O)cc1`, the Inhibition with Klebsiella pneumoniae is 15.47%; in the assay on Candida albicans it was 1.95%; in the assay with Cryptococcus neoformans, -6.85%.
Consider `COc1ccc(-c2cc3c4nn(CC(=O)Nc5ccc6c(c5)OCO6)c(=O)n4ccn3n2)cc1`, for which the Inhibition in the assay on Klebsiella pneumoniae is given as 2.73%; in the assay on Candida albicans, 15.19%; with Cryptococcus neoformans it was -14.04%.
For `CC(C)c1ccc(NC(=O)Cn2nc3c(SCc4ccccc4)nccn3c2=O)cc1`, the Inhibition is listed as 2.82% with Klebsiella pneumoniae, 10.67% in the assay on Candida albicans and -15.97% with Cryptococcus neoformans.
